Active and inactive are the calls of the source.
Experiments:
[1] = optical density shifts of acrAB sulA E. coli – strain DRC41, OD650, 48 h, E. coli filamentation inducer project, primary screen (AID 1152); details: higher = more signal, called active from +8 up or from −8 down;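 also: E. coli MC1000 strain DRC41 lacking acrAB efflux pump and sulA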
[2] = probe aLefty1 binding on compound microarray – biochemical, small-molecule microarray, 635/667 nm fluorescence, primary screen (AID 1153); details: higher = more signal;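 also: score merges spot fluorescence with signal-to-noise ratio from the scanned slide images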
[3] = plasmodial surface anion channel blockers, osmotic lysis – cell-based, P. falciparum Indochina, OD700, 1 h, primary screen (AID 1154); details: P. falciparum Indochina infected RBC osmotic lysis, higher = more signal, called active from +8 up or from −8 down
[4] = plasmodial surface anion channel blockers, osmotic lysis – cell-based, P. falciparum Indochina, OD700, 2 h, primary screen (AID 1155);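 also: lysis reports solute entry through the parasite surface anion channel PSAC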; details: P. falciparum Indochina infected erythrocytes, higher = more signal, called active from +8 up or from −8 down
[5] = changes in parasitized red cell lysis, either direction – P. falciparum Indochina, OD700, 3 h, PSAC antagonist project, primary screen (AID 1156); details: P. falciparum-infected erythrocytes, osmotic lysis, higher = more signal, called active from +8 up or from −8 down
[6] = plasmodial surface anion channel blockers, osmotic lysis – cell-based, P. falciparum Indochina, OD700, 18 h, primary screen (AID 1157); details: P. falciparum Indochina infected erythrocytes, osmotic lysis OD700, 18 h; higher = more signal, called active from +8 up or from −8 down
[7] = S6 kinase pathway phospho-S6 level changes – cell-based, A549, cytoblot, luminescence, serum-stimulated, primary screen (AID 1158); details: 5 h, higher = more signal;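 also: serum-stimulated A549 lung adenocarcinoma cells; signal is phosphorylated S6 detected by cytoblot immunostaining with HRP secondary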
[8] = target: NADPH oxidase 2 (Homo sapiens) (UniProt P04839); assay: compounds shifting NOX2 Amplex Red fluorescence – cell-based, HEK293-NOX2, PMA-stimulated, NOX inhibitor project, primary screen (AID 1159); details: 45 min, higher = more signal, called active from +8 up or from −8 down; also: test concentration not given here
NADPH oxidase 2 (Homo sapiens), sequence (P04839 whole entry, looked up): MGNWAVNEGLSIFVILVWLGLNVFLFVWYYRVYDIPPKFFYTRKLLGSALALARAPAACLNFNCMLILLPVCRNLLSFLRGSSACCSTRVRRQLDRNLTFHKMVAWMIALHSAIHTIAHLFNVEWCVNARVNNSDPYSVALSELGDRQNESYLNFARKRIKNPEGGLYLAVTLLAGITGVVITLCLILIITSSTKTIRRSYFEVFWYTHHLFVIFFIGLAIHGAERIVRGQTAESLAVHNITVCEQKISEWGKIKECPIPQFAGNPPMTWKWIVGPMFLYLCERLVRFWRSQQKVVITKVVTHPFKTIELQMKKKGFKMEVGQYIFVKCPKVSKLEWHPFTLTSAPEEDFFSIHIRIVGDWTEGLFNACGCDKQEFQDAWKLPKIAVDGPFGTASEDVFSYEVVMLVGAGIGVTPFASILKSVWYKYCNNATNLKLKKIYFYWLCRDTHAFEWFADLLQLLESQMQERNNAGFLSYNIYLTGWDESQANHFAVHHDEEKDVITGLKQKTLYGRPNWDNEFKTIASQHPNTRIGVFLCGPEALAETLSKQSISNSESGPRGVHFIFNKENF

[9] = target: NADPH oxidase 4 (Homo sapiens) (UniProt Q9NPH5); assay: compounds shifting NOX4 Amplex Red fluorescence – cell-based, HEK293-NOX4, tetracycline-induced, NOX inhibitor project, primary screen (AID 1160); details: HEK293-NOX4, Amplex Red H2O2 fluorescence, 45 min; higher = more signal, called active from +8 up or from −8 down
NADPH oxidase 4 (Homo sapiens), sequence (Q9NPH5 whole entry, looked up): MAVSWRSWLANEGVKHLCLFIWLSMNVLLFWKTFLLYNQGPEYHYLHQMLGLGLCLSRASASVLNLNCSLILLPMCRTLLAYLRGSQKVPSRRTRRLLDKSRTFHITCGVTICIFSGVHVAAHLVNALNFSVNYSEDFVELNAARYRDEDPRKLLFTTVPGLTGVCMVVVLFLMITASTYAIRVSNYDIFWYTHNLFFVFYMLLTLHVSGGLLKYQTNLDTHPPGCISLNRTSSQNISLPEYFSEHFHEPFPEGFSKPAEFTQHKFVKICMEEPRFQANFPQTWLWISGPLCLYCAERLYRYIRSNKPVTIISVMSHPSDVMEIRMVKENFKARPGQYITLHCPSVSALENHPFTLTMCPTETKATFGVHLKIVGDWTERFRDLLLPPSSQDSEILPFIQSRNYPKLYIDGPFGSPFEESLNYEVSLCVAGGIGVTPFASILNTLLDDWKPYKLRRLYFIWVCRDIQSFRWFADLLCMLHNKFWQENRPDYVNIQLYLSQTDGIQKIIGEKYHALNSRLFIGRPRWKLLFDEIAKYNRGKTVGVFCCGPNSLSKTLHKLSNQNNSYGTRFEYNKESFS

[10] = target: NADPH oxidase 5 (Homo sapiens) (UniProt Q96PH1); assay: compounds shifting NOX5 Amplex Red fluorescence – cell-based, HEK293-NOX5, NOX inhibitor project, primary screen (AID 1161); details: HEK293-NOX5, ionomycin, 45 min, higher = more signal
NADPH oxidase 5 (Homo sapiens), sequence (Q96PH1 whole entry, looked up): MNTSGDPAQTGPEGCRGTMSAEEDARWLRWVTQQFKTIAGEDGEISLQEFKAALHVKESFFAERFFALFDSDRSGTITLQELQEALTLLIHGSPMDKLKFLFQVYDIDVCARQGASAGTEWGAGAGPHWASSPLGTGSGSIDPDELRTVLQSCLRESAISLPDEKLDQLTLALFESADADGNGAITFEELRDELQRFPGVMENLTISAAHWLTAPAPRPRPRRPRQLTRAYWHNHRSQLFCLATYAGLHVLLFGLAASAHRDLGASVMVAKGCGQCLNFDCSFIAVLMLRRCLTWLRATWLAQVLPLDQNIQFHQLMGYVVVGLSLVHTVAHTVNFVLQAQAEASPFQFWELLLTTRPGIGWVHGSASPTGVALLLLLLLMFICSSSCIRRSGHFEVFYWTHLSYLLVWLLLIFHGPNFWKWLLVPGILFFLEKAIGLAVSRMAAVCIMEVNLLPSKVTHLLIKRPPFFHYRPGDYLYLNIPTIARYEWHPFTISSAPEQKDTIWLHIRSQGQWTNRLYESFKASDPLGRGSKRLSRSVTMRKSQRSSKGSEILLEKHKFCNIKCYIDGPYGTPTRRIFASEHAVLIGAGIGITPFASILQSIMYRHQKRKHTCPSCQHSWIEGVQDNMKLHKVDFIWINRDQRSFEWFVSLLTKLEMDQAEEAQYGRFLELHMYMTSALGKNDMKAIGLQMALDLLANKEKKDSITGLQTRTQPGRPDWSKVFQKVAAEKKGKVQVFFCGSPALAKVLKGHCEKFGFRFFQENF

[11] = compound effects on lung adenocarcinoma cell viability – A549, calcein-AM fluorescence, 48 h, basal, profiling panel (AID 1162); details: higher = more signal; also: test concentration not given here
[12] = compound effects on differentiated 3T3-L1 adipocyte viability – cell-based, 3T3-L1 adipocytes, calcein-AM fluorescence, 48 h, basal, profiling panel (AID 1163); details: 3T3-L1 adipocytes viability, higher = more signal; also: test concentration not given here
[13] = compound effects on hepatocellular carcinoma cell viability – HepG2, calcein-AM fluorescence, 48 h, basal, profiling panel (AID 1164); details: higher = more signal; also: test concentration not given here
[14] = compound effects on multiple myeloma cell viability – MM1S, calcein-AM fluorescence, 48 h, basal, profiling panel (AID 1165); details: higher = more signal;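 also: viability of MM1S multiple myeloma cells under basal unstimulated conditions; test concentration not given here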
[15] = calcein-AM signal in unstimulated myeloma cells – cell-based, calcein-AM fluorescence, 48 h, PK04 Diversity Set, profiling panel (AID 1166); details: RPMI8226 myeloma viability, higher = more signal;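 also: cells grown under basal conditions without added stimulus; test concentration not given here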
[16] = JC-1 mitochondrial signal, unstimulated HepG2 cells – cell-based, JC-1 fluorescence, 24 h, 100 nL compound, profiling panel (AID 1167); details: HepG2 mitochondrial potential, higher = more signal; also: test concentration not given here
[17] = JC-1 mitochondrial signal, unstimulated adipocytes – cell-based, JC-1 fluorescence, 3T3-L1 adipocytes, 24 h, 100 nL compound, profiling panel (AID 1168); details: JC-1 mitochondrial fluorescence, higher = more signal, called active from +8 up or from −8 down; also: test concentration not given here
[18] = JC-1 mitochondrial signal, unstimulated myeloma cells – cell-based, JC-1 fluorescence, RPMI8226, 24 h, 100 nL compound, profiling panel (AID 1169); details: JC-1 mitochondrial potential fluorescence, higher = more signal; also: test concentration not given here
[19] = JC-1 mitochondrial signal, unstimulated MM1S myeloma – cell-based, JC-1 fluorescence, 24 h, 100 nL compound, profiling panel (AID 1170); details: MM1S mitochondrial potential, higher = more signal; also: test concentration not given here
[20] = resazurin metabolic signal in A549 cells – cell-based, resazurin fluorescence, 24 h, PK04 Diversity Set, profiling panel (AID 1171); details: A549 viability, higher = more signal, called active from +8 up or from −8 down; also: test concentration not given here

Structure (SMILES)	z-score [1]	composite z-score [2]	z-score [3]	z-score [4]	z-score [5]	z-score [6]	z-score [7]	z-score [8]	z-score [9]	z-score [10]	z-score [11]	z-score [12]	z-score [13]	z-score [14]	z-score [15]	z-score [16]	z-score [17]	z-score [18]	z-score [19]	z-score [20]
COC(=O)[C@@]1(Cc2ccc(F)cc2)[C@H]2c3cc(C(=O)N4CCCC4)n(CCO)c3C[C@H]2CN1C(=O)c1ccccc1	-1.56 (inactive)	-0.193	2.59 (inactive)	0.279 (inactive)	1.48 (inactive)	0.716 (inactive)	0.871	0.54 (inactive)	2 (inactive)	0.15	0.448	-0.35	-0.885	0.309	-0.929	1.04	0.379 (inactive)	-0.249	-0.996	0.11 (inactive)
C=C(COC)/C(=C/C[C@H](OC(=O)c1ccncc1)c1ccc(OCCO)cc1)c1cc(C(=O)OC)ccc1OC	1.79 (inactive)	0.0999	21.4 (active)	2.24 (inactive)	2.31 (inactive)	-1.02 (inactive)	0.876	-3.16 (inactive)	-1.49 (inactive)	-2.53	-0.313	1.7	-0.842	-1.18	-0.443	1.37	-0.4 (inactive)	0.368	0.0527	1.29 (inactive)
COc1ccc(CCNC(=O)[C@@]2(C)c3ccccc3C(=O)N(Cc3cc(C(F)(F)F)cc(C(F)(F)F)c3)[C@H]2c2ccc(CO)cc2)cc1	1.28 (inactive)	-0.216	8.19 (active)	0.566 (inactive)	1.85 (inactive)	-0.388 (inactive)	2.76	-3.19 (inactive)	-1.7 (inactive)	-2.75	0.0571	1.28	-0.23	-2.16	-3.99	1.11	-0.299 (inactive)	-0.428	0.783	0.616 (inactive)
C=CCC(OC(C)=O)[C@@H]1[C@@H](N(Cc2cc3ccccc3o2)C(=O)Cc2ccc(OC)cc2)c2cc(OCCCO)ccc2N1C(=O)Cc1ccc(OC)cc1 (stereo not given in full)	-0.759 (inactive)	0.0091	2.19 (inactive)	0.297 (inactive)	1.23 (inactive)	0.336 (inactive)	-0.0725	-0.685 (inactive)	-0.727 (inactive)	-2.19	0.3	1.71	0.128	0.708	-1.74	2.14	-0.184 (inactive)	-0.566	0.799	-0.914 (inactive)
C=CC[C@]1(C(=O)NCc2ccccc2)COC(c2ccc(OCCCO)cc2)=N1	0.553 (inactive)	0.743	20.7 (active)	6.37 (inactive)	1.44 (inactive)	0.541 (inactive)	-0.429	-2.18 (inactive)	0.00403 (inactive)	-2.1	-0.555	0.548	-2.51	-2.01	-0.953	-3.22	-0.436 (inactive)	-0.4	-0.107	-0.256 (inactive)
CCOC(=O)C1=C[C@@H](C(C)(C)C)N(S(=O)(=O)c2ccc(C)cc2)[C@H]1c1ccccc1Cl	-1.29 (inactive)	0.208	-0.747 (inactive)	0.627 (inactive)	-0.775 (inactive)	0.193 (inactive)	-0.535	-1.54 (inactive)	-0.44 (inactive)	0.1	-0.917	-1.16	-1.81	-0.991	-1.2	3.95	0.147 (inactive)	-0.822	-0.863	0.772 (inactive)
COCCOC(=O)N1C(=O)[C@@]2(c3ccccc31)[C@H](C(N)=O)[C@H]1C(=O)O[C@H](c3ccccc3)[C@H](c3ccccc3)N1[C@@H]2c1ccc(OCCO)cc1	1.15 (inactive)	0.196	3.76 (inactive)	0.527 (inactive)	-0.535 (inactive)	0.436 (inactive)	-0.211	-0.555 (inactive)	1.1 (inactive)	0.00857	-0.429	0.452	-0.363	-0.198	0.711	-0.914	0.055 (inactive)	-0.112	-0.523	0.574 (inactive)
Cc1ccc(F)cc1S(=O)(=O)N[C@@H]1CCN(Cc2ccc3c(c2)OCO3)C1	-3.25 (inactive)	-0.0984	1.36 (inactive)	0.491 (inactive)	0.076 (inactive)	0.329 (inactive)	-0.0688	-0.438 (inactive)	-0.228 (inactive)	-0.687	0.923	-0.447	0.326	0.361	-0.525	-0.184	-0.0208 (inactive)	0.302	-0.591	-0.156 (inactive)
C=CCN1C(=O)[C@]2(O[C@H](CCn3cc([C@H](O)c4ccccc4)nn3)[C@@H]([Si](C)(C)c3ccc(OC)cc3)[C@@H]2C)c2cc(N3C(=O)c4cccc5cccc3c45)ccc21	0.443 (inactive)	-0.101	5.26 (inactive)	1.59 (inactive)	1.97 (inactive)	0.889 (inactive)	0.435	1.06 (inactive)	1.11 (inactive)	0.797	-0.133	-0.363	-3.33	-1.4	-4.46	2.24	1.19 (inactive)	-1.02	-1.33	-1.7 (inactive)
CCC(CC)C(O)C1C=CC2C(=O)N(C)C(=O)C2N1N1CCCCC1 (stereo not given)	-1.65 (inactive)	0.361	1.41 (inactive)	0.787 (inactive)	0.156 (inactive)	0.729 (inactive)	-1.17	-0.893 (inactive)	-1.17 (inactive)	-1.35	-0.0236	-0.505	-0.502	-0.651	-0.521	-1.34	-0.115 (inactive)	0.153	-0.557	0.0051 (inactive)
CN(C)CCCNC(=O)[C@@]1(Cc2ccccc2I)c2ccccc2C(=O)N(Cc2ccccc2)[C@H]1c1ccc(CO)cc1	-0.206 (inactive)	-0.729	1.88 (inactive)	0.614 (inactive)	-1.26 (inactive)	0.452 (inactive)	-0.5	-8.23 (active)	-3.08 (inactive)	-1.71	-2.02	-0.826	-3.4	-3.73	-3.31	0.601	-0.354 (inactive)	-0.681	-1.54	-3.32 (inactive)
CN(C)C(=O)[C@]1(Cc2ccccc2)N=C(c2ccc(OCCCO)cc2)O[C@@H]1c1ccccc1	-0.855 (inactive)	-0.13	28.8 (active)	23.9 (active)	-0.0356 (inactive)	2.51 (inactive)	-0.0744	0.945 (inactive)	-0.372 (inactive)	-1.73	-0.092	-0.577	0.846	-0.864	-1	0.0944	0.193 (inactive)	-1.11	-0.192	0.747 (inactive)
CC(C)(C)N1CC=CC23O[C@@H]4/C=C\CCCOC(=O)C4[C@H]2C(=O)N(CCCCCCO)[C@@H]3C1=O (stereo not given in full)	1.88 (inactive)	0.0903	1.64 (inactive)	-0.353 (inactive)	0.703 (inactive)	-0.331 (inactive)	1.97	0.834 (inactive)	-0.0239 (inactive)	2.04	0.0079	0.164	0.797	1.83	-0.0296	1.17	1.04 (inactive)	0.116	-0.892	0.204 (inactive)
C=C(/C(=C/C[C@@H](OC(C)=O)c1ccccc1OCCO)c1cc(C(=O)OC)ccc1OC)C(C)C	0.516 (inactive)	-0.0545	14.6 (active)	2.61 (inactive)	1.4 (inactive)	0.994 (inactive)	0.0105	1.58 (inactive)	-0.286 (inactive)	-1.43	0.793	-0.515	0.561	-3.21	-1.11	0.605	0.118 (inactive)	0.367	-0.503	0.583 (inactive)
CCCCCCCCCCC(O)C1C=CC2C(=O)N(C)C(=O)C2N1N1CCCCC1 (stereo not given)	-1.83 (inactive)	0.532	9.71 (active)	2.41 (inactive)	2.12 (inactive)	2.2 (inactive)	-1.58	1.18 (inactive)	-1.94 (inactive)	2.16	-1.25	-1.6	-1.17	-3.29	-3.54	-0.235	-1 (inactive)	-1	-0.517	-0.041 (inactive)
C=CCC(OC(C)=O)[C@@H]1[C@@H](N(Cc2ccc(-c3cccc(C(F)(F)F)c3)o2)C(=O)Cc2ccc(F)cc2)c2cc(OCCCO)ccc2N1C(=O)c1ccc2ccccc2c1 (stereo not given in full)	-0.353 (inactive)	0.0732	0.05 (inactive)	-0.213 (inactive)	0.337 (inactive)	0.161 (inactive)	0.531	-2.05 (inactive)	0.631 (inactive)	0.0399	-0.292	0.499	0.966	0.353	0.366	2.03	0.294 (inactive)	-0.793	0.251	0.116 (inactive)
COc1ccc(CCNC(=O)[C@@]2(Sc3ccc(C)cc3)CC(=O)N(C(C)C)[C@@H]2c2ccc(CO)cc2)cc1	-0.58 (inactive)	0.0391	2.36 (inactive)	0.741 (inactive)	0.152 (inactive)	0.549 (inactive)	-0.21	-0.575 (inactive)	-1.16 (inactive)	-2.03	0.353	0.356	-0.453	-0.169	0.0991	-0.41	0.0372 (inactive)	0.043	0.277	-0.107 (inactive)
COCCOC(=O)N1C(=O)[C@@]2(c3cc(C#Cc4ccc(OC)cc4)ccc31)[C@H](C(=O)Nc1nc3ccccc3s1)[C@H]1C(=O)O[C@H](c3ccccc3)[C@H](c3ccccc3)N1[C@@H]2c1ccccc1OCCO	2.47 (inactive)	-0.295	8.82 (active)	0.873 (inactive)	0.953 (inactive)	0.514 (inactive)	0.486	1.13 (inactive)	0.337 (inactive)	1.45	-0.49	1.31	0.195	-1.35	-0.213	-2.46	3.66 (inactive)	-0.678	-0.881	0.027 (inactive)

Reference: PubChem BioAssay
